The values below come from PubChem BioAssay (NCI).

Several values for one entry are separate records, joined by “and”; a condition that tells them apart may be missing. Equal values may be shown once. The panel holds about 83,000 compounds, 20% with a hit somewhere; the sample as a whole holds those more often.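 Percent growth is the endpoint: 0 to 100 indicates growth inhibition (40 means 60% inhibition), 0 means no net growth, and negative values indicate cell death.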 Activity calls are given as the source filed them. The calls were made as follows: active = growth percent below 10; inactive = the rest.

This test deals with HL-60(TB) leukemia. In words: NCI-60 one-dose screen, 48 h (100 = growth as untreated, 0 = no growth, -100 = all killed). As to conditions: 10 µM unless noted.
As for `COc1cc2ncnc(-n3ncc4cc(NC(=O)Nc5ccc(Cl)c(Cl)c5)ccc43)c2cc1OC`, the growth was 15.3% (inactive).

In the case of `O=C(Nc1cccc(-n2cc(-c3ccncc3)c(-c3ccc(Cl)c(O)c3)n2)c1)Nc1cccc(C(F)(F)F)c1`, the growth was 12.5% (inactive).

As to `CN(C)CCC(=O)Nc1ccc(-n2cc(-c3cccc(NC(=S)Nc4cccc(-c5cn(-c6ccc(NC(=O)CCN(C)C)cc6)nn5)c4)c3)nn2)cc1`, the growth is 94% (inactive).

On to `Fc1ccc2[nH]cc(-c3nonc3-c3c[nH]c4ccc(Br)cc34)c2c1`, for which the growth was 34.5% (inactive).

On to `CC(=O)OC(OC(C)=O)C1CCCO1` (centres undefined), for which the growth is 147% (inactive).

Regarding `COc1ccc(NC(=O)C2c3ccccc3C(=O)N(CC(C)C)C2c2cccs2)cc1` (centres undefined), the growth was 90% (inactive).

Regarding `CCNC(=S)NN`, the growth was 100% (inactive).

In the case of `CCOC(=O)c1cc(C(=O)OCC)c(C)nc1C`, the growth is 96.9% (inactive).

As for `O=C(NCCc1ccccc1)/C(=C\c1ccc(Cl)cc1Cl)NC(=O)c1ccccc1`, the growth was 112% (inactive).

In the case of `O=C(Nc1ccc(Br)cc1)c1cc(Br)ccc1O`, the growth is -18.4% (active) and -60% (active).

For `C#Cc1cccc(Nc2ncnc3ccc(-c4cncc(NS(C)(=O)=O)c4)cc23)c1`, the growth is 4% (active).

As for `O=C(Nc1ccc(-c2nc(-c3cccc(OCCN4CCOCC4)c3)c(-c3ccnc(Br)c3)[nH]2)cc1)c1ccccc1`, the growth was -41.2% (active).

As for `C#CC(=O)Nc1cccc(Nc2nc3c(c(NCc4ccccc4)n2)CCCC3)c1`, the growth is -25.5% (active).

Take `Cc1cc(Nc2cccc(C(F)(F)F)c2)n2c(nc3ccccc32)c1C#N`: the growth was 31.8% (inactive).

Take `COc1nc2ccccc2s1`: the growth was 94.5% (inactive).

In the case of `COc1ccc(-c2c(C)noc2-c2ccc(O)cc2O)cc1`, the growth is 64.9% (inactive).

For `S=C(S)NCCc1c[nH]c2ccccc12`, the growth is 91.4% (inactive).

For the molecule `COc1cc2c(cc1-c1c(C)noc1C)ncc1nc(C3CCOCC3)n([C@@H](C)COC(F)F)c12`, the growth is 24.7% (inactive).

Consider `O=C(O)C1C2CC3C(OC(=O)C31)C2Br` (centres undefined), for which the growth was 97% (inactive) and 103% (inactive).

Regarding `Cc1ccc([C@@H]2C[C@H](O)Cc3ccccc3N2)s1`, the growth was 121% (inactive).

Turning to `O=C1N=NC2=C1c1c3ccccc3c(O)n1CC2`, the growth is 105% (inactive).

Regarding `CC(CN(C)C)CN1c2ccccc2Sc2ccccc21` (centres undefined), the growth is 91.3% (inactive) and 105% (inactive) and 94.5% (inactive).

Regarding `O=C(c1ccccc1)C(Cl)C(Cl)c1ccccc1` (centres undefined), the growth was 25.2% (inactive).

For the molecule `COc1ccccc1/C=C/C(=O)/C=C/c1ccccc1O`, the growth was -5.37% (active).

Regarding `COc1ccc(-c2cn[nH]c2-c2cc(OC)c(OC)c(OC)c2)cc1N`, the growth was -17.8% (active) and -10.7% (active).

On to `COc1cccc(NC(=O)[C@H](C(C)C)n2c(=O)[nH]c3ccccc3c2=O)c1`, for which the growth was 86.2% (inactive).

On to `CCN1C(=O)N(CC)C2C1NN=c1s/c(=C3\C(=O)N(C(C)C)c4ccccc43)c(=O)n12` (centres undefined), for which the growth was -22.6% (active).

On to `O=C(Cn1c(C(=O)c2ccccc2)nc2ccccc21)c1ccc(F)cc1`, for which the growth was 17.4% (inactive).

Consider `N#C/C(=C\c1ccc(Br)cc1)n1nnc2ccc(F)cc21`, for which the growth is -23.2% (active).

For the molecule `COc1cc(CN2CCC(N3CCCC3=O)c3ccccc32)cc(OC)c1OC` (centres undefined), the growth was 56.4% (inactive).

In the case of `Cc1cc(N2CCC(N3CCCC3)CC2)nc(/N=C(\N)Nc2ccc(Cl)c(Cl)c2)n1`, the growth is 90.4% (inactive).

With `Cc1cc(Nc2ccc(C)c(Cl)c2)n2nc(C(F)(F)F)nc2n1`, the growth was 100% (inactive).

For the molecule `CN1CCN(c2ccc3nc(-c4ccc(OCCCCN5CCN(CCCCN6C(=O)c7cccc8cccc(c78)C6=O)CC5)cc4)[nH]c3c2)CC1`, the growth was 16.6% (inactive).

For `C=CC(=O)NCc1ccc(Nc2nccc(-c3ccc(N4CCCC4)c(C#N)c3)n2)cc1`, the growth is -12.9% (active).

As to `CCOc1ccc(Nc2c3ccccc3nc3ccccc23)cc1`, the growth is 90.2% (inactive) and 8.63% (active) and 8.99% (active).

Consider `O=C(CCc1nnc2sc(-c3ccc(Cl)cc3Cl)nn12)c1nc2ccccc2[nH]1`, for which the growth was 3.48% (active).

Take `CCCCCCCCn1ccc2cc(NC(=O)Cn3cc(CN4CCCCC4)nn3)ccc21`: the growth is -18.7% (active).

With `CC(C)NC1CCC(Nc2ccnc3cc(Cl)ccc23)CC1` (centres undefined), the growth is 57.9% (inactive).

Turning to `Nc1nc(N)c2cc(S(=O)(=O)c3ccccc3)ccc2n1`, the growth is 23.2% (inactive) and 20.7% (inactive).
